Measurements reported in PubChem BioAssay AID1159580 (chemical genetic matrix, 2015).
The whole screen tested about 5,500 compounds, of which about 2,000 (36%) were called active. Roughly 18% stayed inconclusive and do not appear here. This is one part of the list. Unmarked numbers belong to inactive results. No stated cut-off is given here; in the data, active means normalized growth mostly below about 0.91 (no sharp cut-off); inconclusive means no clear call, values can overlap the other calls; inactive means mostly above about 0.92.

Experiment: chemical genetic growth profiling, strain panel (AID 1159580);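 further: tested at 20 µM; growth read once vehicle control cultures reached saturation at 30 °C; 1 = growth at the plate median or of vehicle wells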
Details: S. cerevisiae deletion strains, growth OD
[1] = locus YAL013W, strain DEP1, stronger effect = lower value
[2] = locus YGR078C, strain PAC10, stronger effect = lower value
[3] = locus YJR075W, strain HOC1, stronger effect = lower value
[4] = locus YMR263W, strain SAP30, stronger effect = lower value
[5] = locus YNL153C, strain GIM3, stronger effect = lower value
[6] = locus YPL055C, strain LGE1, stronger effect = lower value
[7] = locus YPL241C, strain CIN2, stronger effect = lower value
[8] = locus YBR229C, strain ROT2, stronger effect = lower value
[9] = locus YDL101C, strain DUN1, stronger effect = lower value
[10] = locus YDR150W, strain NUM1, stronger effect = lower value
[11] = locus YEL061C, strain CIN8, stronger effect = lower value
[12] = locus YHR030C, strain SLT2, stronger effect = lower value
[13] = locus YHR087W, strain rtc3, stronger effect = lower value
[14] = locus YJL187C, strain SWE1, stronger effect = lower value
[15] = locus YJR043C, strain POL32, stronger effect = lower value
[16] = locus YLR039C, strain RIC1, stronger effect = lower value
[17] = locus YLR058C, strain SHM2 (second series), stronger effect = lower value
[18] = locus YLR085C, strain ARP6, stronger effect = lower value
[19] = locus YLR262C, strain YPT6, stronger effect = lower value
[20] = locus YML094W, strain GIM5, stronger effect = lower value
[21] = locus YMR219W, strain ESC1, stronger effect = lower value
[22] = locus YNL298W, strain CLA4 (second series), stronger effect = lower value
[23] = locus YNL322C, strain KRE1, stronger effect = lower value
[24] = locus YNR030W, strain Alg12, stronger effect = lower value
[25] = locus YPR135W, strain CTF4, stronger effect = lower value

For COc1ccccc1N1CCN(CCCCN2C(=O)c3ccccc3C2=O)CC1, the normalized growth [1] was 1, the normalized growth (locus YAL040C, strain CLN3, stronger effect = lower value) was 0.99 and the normalized growth (locus YCL061C, strain MRC1 (second series), stronger effect = lower value) was 0.995. It also gave a normalized growth (locus YDR363W, strain ESC2, stronger effect = lower value) of 0.963, a normalized growth (locus YER002W, strain NOP16, stronger effect = lower value) of 1.01 and a normalized growth [2] of 0.985. For the same compound, the normalized growth (locus YGR229C, strain SMI1, stronger effect = lower value) was 1.02, the normalized growth [3] was 0.993 and the normalized growth [4] was 1. For the same compound, the normalized growth [5] was 0.99, the normalized growth (locus YNL175C, strain NOP13, stronger effect = lower value) was 0.979 and the normalized growth (locus YNL197C, strain WHI3, stronger effect = lower value) was 0.981. It also gave a normalized growth (locus YNL224C, strain SQS1, stronger effect = lower value) of 1, a normalized growth (locus YOR083W, strain WHI5 (second series), stronger effect = lower value) of 0.985 and a normalized growth [6] of 0.971. It also gave a normalized growth [7] of 1.
COc1ccccc1N1CCN(C(=O)C(C)Nc2ccccn2)CC1 (configuration not stated) showed a normalized growth [1] of 0.994, a normalized growth [8] of 1 and a normalized growth [9] of 0.985. It also gave a normalized growth [10] of 0.986, a normalized growth [11] of 1.01 and a normalized growth [2] of 0.986. For the same compound, the normalized growth [12] was 0.952, the normalized growth [13] was 1.01 and the normalized growth [14] was 0.994. For the same compound, the normalized growth [15] was 1, the normalized growth [3] was 1.02 and the normalized growth [16] was 0.997. The normalized growth [17] was 0.996, the normalized growth [18] was 1.04 and the normalized growth [19] was 0.996. The normalized growth [20] was 0.984, the normalized growth [21] was 0.999 and the normalized growth [4] was 1.04. For the same compound, the normalized growth (locus YMR307W, strain GAS1, stronger effect = lower value) was 1.09, the normalized growth [5] was 1.02 and the normalized growth [22] was 0.997. For the same compound, the normalized growth [23] was 0.999, the normalized growth [24] was 1 and the normalized growth [6] was 1.01. The normalized growth [7] was 1.24 [resistant] (active) and the normalized growth [25] was 1.
For COc1cc(NC(=S)N2CCN(c3ccccc3OC)CC2)c(OC)cc1Cl, the normalized growth [1] was 1.01, the normalized growth [8] was 0.992 and the normalized growth (locus YCL061C, strain MRC1, stronger effect = lower value) was 0.984. The normalized growth [9] was 1, the normalized growth (locus YDL134C, strain PPH21, stronger effect = lower value) was 1.01 and the normalized growth [10] was 0.92. The normalized growth [11] was 1, the normalized growth [2] was 1.01 and the normalized growth [12] was 0.95. It also gave a normalized growth [13] of 1.01, a normalized growth [14] of 0.997 and a normalized growth [15] of 0.984. The normalized growth [3] was 0.999, the normalized growth (locus YKL190W, strain CNB1, stronger effect = lower value) was 1.02 and the normalized growth [16] was 0.949. It also gave a normalized growth [17] of 1.01, a normalized growth [18] of 1.14 and a normalized growth [19] of 0.962. The normalized growth [20] was 0.995, the normalized growth [21] was 1 and the normalized growth [4] was 0.924. The normalized growth (locus YNL128W, strain TEP1, stronger effect = lower value) was 1.02, the normalized growth [5] was 0.98 and the normalized growth [22] was 1. For the same compound, the normalized growth [23] was 0.997, the normalized growth [24] was 1.01 and the normalized growth [6] was 0.9. For the same compound, the normalized growth [7] was 0.895 and the normalized growth [25] was 0.966.
Compound N#Cc1nccnc1N1CCN(C(=O)Nc2cc(Cl)cc(Cl)c2)CC1 has a normalized growth (locus YAR019C, strain CDC15, stronger effect = lower value) of 0.963, a normalized growth (locus YBL105C, strain PKC1, stronger effect = lower value) of 0.972 and a normalized growth (locus YBR135W, strain CKS1, stronger effect = lower value) of 0.947. The normalized growth (locus YBR136W, strain MEC1, stronger effect = lower value) was 0.972, the normalized growth (locus YBR160W, strain CDC28, stronger effect = lower value) was 0.965 and the normalized growth (locus YDL017W, strain CDC7, stronger effect = lower value) was 0.969. The normalized growth (locus YDL028C, strain MPS1, stronger effect = lower value) was 0.965, the normalized growth [9] was 0.975 and the normalized growth (locus YDL108W, strain KIN28, stronger effect = lower value) was 0.968. For the same compound, the normalized growth (locus YDL132W, strain cdc53, stronger effect = lower value) was 0.967, the normalized growth (locus YDL214C, strain PRR2, stronger effect = lower value) was 0.955 and the normalized growth (locus YDR052C, strain DBF4, stronger effect = lower value) was 0.969. For the same compound, the normalized growth (locus YDR054C, strain cdc34, stronger effect = lower value) was 0.952, the normalized growth (locus YDR226W, strain ADK1, stronger effect = lower value) was 0.965 and the normalized growth (locus YDR477W, strain SNF1, stronger effect = lower value) was 0.923. The normalized growth (locus YER123W, strain YCK3, stronger effect = lower value) was 0.946, the normalized growth (locus YER133W, strain GLC7, stronger effect = lower value) was 0.967 and the normalized growth (locus YFL009W, strain cdc4, stronger effect = lower value) was 0.951. The normalized growth (locus YFL029C, strain CAK1, stronger effect = lower value) was 0.958, the normalized growth (locus YFR003C, strain YPI1, stronger effect = lower value) was 0.972 and the normalized growth (locus YFR019W, strain FAB1, stronger effect = lower value) was 0.947. For the same compound, the normalized growth (locus YFR028C, strain CDC14, stronger effect = lower value) was 0.966, the normalized growth (locus YGR040W, strain KSS1, stronger effect = lower value) was 0.946 and the normalized growth (locus YGR052W, strain FMP48, stronger effect = lower value) was 1.05. For the same compound, the normalized growth (locus YGR092W, strain DBF2, stronger effect = lower value) was 0.896, the normalized growth [12] was 0.714 (active) and the normalized growth (locus YHR079C, strain IRE1, stronger effect = lower value) was 0.739. It also gave a normalized growth (locus YHR082C, strain KSP1, stronger effect = lower value) of 0.964, a normalized growth (locus YHR205W, strain SCH9, stronger effect = lower value) of 0.946 and a normalized growth (locus YIL147C, strain SLN1, stronger effect = lower value) of 0.966. It also gave a normalized growth (locus YJL095W, strain BCK1, stronger effect = lower value) of 0.824, a normalized growth (locus YJL128C, strain PBS2, stronger effect = lower value) of 0.954 and a normalized growth (locus YJL157C, strain FAR1, stronger effect = lower value) of 0.925. The normalized growth (locus YJR016C, strain ILV3, stronger effect = lower value) was 0.952, the normalized growth (locus YJR066W, strain TOR1 (second series), stronger effect = lower value) was 0.934 and the normalized growth (locus YJR066W, strain TOR1, stronger effect = lower value) was 0.891. It also gave a normalized growth (locus YKL048C, strain ELM1, stronger effect = lower value) of 0.959, a normalized growth (locus YKL067W, strain YNK1, stronger effect = lower value) of 0.959 and a normalized growth (locus YKL101W, strain HSL1, stronger effect = lower value) of 0.938. It also gave a normalized growth (locus YKL193C, strain SDS22, stronger effect = lower value) of 0.961, a normalized growth (locus YKL203C, strain TOR2, stronger effect = lower value) of 0.985 and a normalized growth (locus YLR113W, strain HOG1, stronger effect = lower value) of 0.892. The normalized growth (locus YLR133W, strain CKI1, stronger effect = lower value) was 0.942, the normalized growth (locus YLR403W, strain SFP1, stronger effect = lower value) was 0.949 and the normalized growth (locus YML070W, strain DAK1, stronger effect = lower value) was 0.94. For the same compound, the normalized growth (locus YMR001C, strain CDC5, stronger effect = lower value) was 0.968, the normalized growth (locus YMR205C, strain PFK2 (second series), stronger effect = lower value) was 0.947 and the normalized growth (locus YMR277W, strain FCP1, stronger effect = lower value) was 0.97. It also gave a normalized growth (locus YNL006W, strain LST8, stronger effect = lower value) of 0.961, a normalized growth (locus YNL020C, strain ARK1, stronger effect = lower value) of 0.934 and a normalized growth (locus YNL161W, strain CBK1, stronger effect = lower value) of 0.961. For the same compound, the normalized growth (locus YNL183C, strain NPR1, stronger effect = lower value) was 0.952, the normalized growth (locus YNL207W, strain RIO2, stronger effect = lower value) was 0.971 and the normalized growth (locus YNL222W, strain SSU72, stronger effect = lower value) was 0.967. The normalized growth (locus YNL307C, strain MCK1 (second series), stronger effect = lower value) was 0.941, the normalized growth (locus YOL078W, strain AVO1, stronger effect = lower value) was 0.961 and the normalized growth (locus YOL136C, strain PFK27, stronger effect = lower value) was 0.924. The normalized growth (locus YOR061W, strain CKA2, stronger effect = lower value) was 0.931, the normalized growth (locus YOR119C, strain RIO1, stronger effect = lower value) was 1.02 and the normalized growth (locus YOR231W, strain MKK1, stronger effect = lower value) was 0.883. For the same compound, the normalized growth (locus YOR329C, strain SCD5, stronger effect = lower value) was 0.971, the normalized growth (locus YPL031C, strain PHO85, stronger effect = lower value) was 0.9 and the normalized growth (locus YPL153C, strain RAD53, stronger effect = lower value) was 0.906. It also gave a normalized growth (locus YPL204W, strain HRR25, stronger effect = lower value) of 0.915, a normalized growth (locus YPL209C, strain IPL1, stronger effect = lower value) of 0.974 and a normalized growth (locus YPL256C, strain CLN2, stronger effect = lower value) of 0.922. For the same compound, the normalized growth (locus YPR025C, strain CCL1, stronger effect = lower value) was 0.959, the normalized growth (locus YPR106W, strain ISR1, stronger effect = lower value) was 0.986 and the normalized growth (locus YPR111W, strain DBF20, stronger effect = lower value) was 0.958. The normalized growth (strain NNK1, stronger effect = lower value) was 0.973 and the normalized growth (strain TSCII, stronger effect = lower value) was 0.953.
